# Experimental data reported in publication PMC4552634, “A New Set of Chemical Starting Points with Plasmodium falciparum Transmission-Blocking Potential for Antimalarial Drug Discovery” (PLoS ONE, 2015).
# Among all 13,000 compounds or so, about 3,200 (25%) showed an effect of 50% or more. This is one part of the list.
# System: P. falciparum stage V gametocytes
# Parameters: BacTiter-Glo ATP luminescence viability of purified stage V gametocytes in 384-well plates, per cent inhibition versus DMSO
# Conditions: 48 h, 5 µM; inhibitor
row,Structure (SMILES),% Inhibition
1,COc1ccc(Oc2ccc(-c3c(C)[nH]c(C)c(Cl)c3=O)cc2)cc1 [TCMDC-136134],78.59%
2,COc1ccc(NC(=O)[C@H](Cc2ccccc2)Nc2cc(C)nc(NCCN3CCCC3)n2)cc1 [TCMDC-134924],85.56%
3,NC1CCCN(Cc2cccc(-c3ccc(-c4nc5ccccc5[nH]4)cc3)c2)C1 (stereo not drawn) [TCMDC-133848],22.08%
4,COc1ccc(CN2CCC(N3CC(c4ccccc4)(c4ccccc4)OCC3=O)C2)c(O)c1 (stereo not drawn) [TCMDC-136339],-23.12%
5,O=C(NCc1cccc(F)c1)Nc1cccc(-c2cccc(-c3nc4ccc(C(F)(F)F)cc4[nH]3)c2)c1 [TCMDC-133292],-20.5%
6,CC1C(c2cccc(Cl)c2)OCC(C)(C)N1C(=O)CCN1CCCCC1 (stereo not drawn) [TCMDC-137873],-11.63%
7,COc1ccccc1-c1csc(C(=O)NC2CCCCN(Cc3ccc(C(C)(C)C)cc3)C2)c1 (stereo not drawn) [TCMDC-134516],70.05%
8,COc1ccc(C(=O)Nc2cc(Br)c3c(c2)CNCC3)cc1C(F)(F)F [TCMDC-139728],19.24%
9,Cc1cc(N2CCOCC2)nc2ccc(NC(=O)c3cccc([N+](=O)[O-])c3)cc12 [TCMDC-123601],0.6281%
10,COc1ccc(NC(=O)[C@H](Cc2ccccc2)Nc2cc(C)nc(NCCc3cccnc3)n2)cc1 [TCMDC-134818],72.32%
11,Cc1cccc2[nH]c(-c3ccc(-c4cccc(NC(=O)c5ccncc5)c4)cc3)nc12 [TCMDC-136958],22.27%
12,CCn1c(SC)nnc1C1CCCN(CC(=O)Nc2nc3ccc(OC)cc3s2)C1 (stereo not drawn) [TCMDC-123539],2.495%
13,Cc1cc(OCCCN2CCC(NS(=O)(=O)c3cc(Br)c(Cl)s3)CC2)c2ccccc2n1 [TCMDC-136280],-17.93%
14,CCOC(=O)c1c(C)n(-c2ccccc2)c2ccc(O)cc12 [TCMDC-125483],-27.27%
15,CC(C)COc1ccc(Cl)cc1Cc1ccc(-c2nc3ccc(Br)cc3[nH]2)o1 [TCMDC-136705],53.1%
16,COc1cccc(C(=O)Nc2ccc(Oc3ccc(Cl)cc3)cc2)c1 [TCMDC-123807],-8.512%
17,CC1(C)N=C(N)N=C(N)N1c1cccc(I)c1 [TCMDC-138037],-1.195%
18,CCCN1CCN(Cc2ccc(-c3ccc(-c4nc5ccccc5[nH]4)s3)cc2)CC1 [TCMDC-136767],-1.011%
19,Cc1ccc(C(=O)Cn2nc(-c3ccc(C)c(S(=O)(=O)N4CCCCC4)c3)ccc2=O)cc1 [TCMDC-124714],32.41%
20,Cc1cccc(-c2nn(-c3ccccc3)c3[nH]c(=O)c(CN4CCSCC4)cc23)c1 [TCMDC-124897],84.44%
21,Cn1cncc1C(=O)NC1CCN(c2ccnc(Nc3ccc(F)cc3)n2)C1 (stereo not drawn) [TCMDC-133600],-9.129%
22,O=C1Nc2cccc3c2C1(CCCN1CCC(c2c[nH]c4cc(C(F)(F)F)ccc24)CC1)CCC3 (stereo not drawn) [TCMDC-140464],106.4%

row,Structure (SMILES),% Inhibition
1,COc1ccc(C(=O)N[C@@H](CC(C)C)C(=O)NC2CC[C@@H](C)N(C(=O)Nc3ccc(Cl)cc3)CC2=O)cc1OCCN1CCOCC1 (stereo partly drawn) [TCMDC-134276],-74.97%
2,CCN(c1ccc(O)c(CN2CCCCC2)c1)c1ccc([N+](=O)[O-])cn1 [TCMDC-138001],10.77%
3,CCCCN=C(N)c1ccc(OCCCCCOc2ccc(C(N)=NCCCC)cc2)cc1 [TCMDC-137617],33.37%
4,CC(C)c1nc(N2CCN(C(=S)NCc3ccccc3)CC2)c(C#N)c2c1COC(C)(C)C2 [TCMDC-124093],85.74%
5,CC(C)C[C@H](NC(=O)c1cc2ccccc2s1)C(=O)N[C@H]1CCN(Cc2ccc(OC[C@@H]3CCCN3C)c3ccccc23)C1 [TCMDC-140290],74.51%
6,COc1cccc(C(=O)NCCc2cccc(Cl)c2)c1Oc1ccccc1 [TCMDC-141237],-16.09%
7,COc1cc2c(Nc3ccc(Br)cc3F)ncnc2cc1OCC1CCN(C)CC1 [TCMDC-123476],19.55%
8,COCCCn1c(=N)c(C(=O)NCCc2ccc(OC)cc2)cc2c(=O)n3cccc(C)c3nc21 [TCMDC-125085],9.799%
9,CCOC(=O)c1c(CSc2ccccc2)oc2cc(CN(C)C)c(O)c(Cl)c12 [TCMDC-124095],-76.05%
10,COc1cccc(OCC2CCCN(CCCCNC(=O)c3ccc(NC(=O)c4ccc(Cl)cc4)cc3)C2)c1 (stereo not drawn) [TCMDC-138269],92.38%
11,C[C@H](Cc1ccc(Oc2ccc(C[C@@H](C)NC[C@H](O)c3cccc(Cl)c3)cc2)cc1)NC[C@H](O)c1cccc(Cl)c1 [TCMDC-131560],108%
12,COc1ccc(NC(=O)CCNc2cc(C)nc(NCCc3ccccc3)n2)cc1 [TCMDC-134770],41.15%
13,CCCCCCNCc1c(O)ccc2c(CNCCCCCC)c(O)ccc12 [TCMDC-137592],-1.678%
14,CCOC(=O)C(=O)N1c2ccc(OCC)cc2-c2c(ssc2=S)C1(C)C [TCMDC-124090],-28.77%
15,COc1ccc2nccc([C@@H](O)CN3CCC(NCCOc4cccc(C(F)(F)F)c4)CC3)c2c1 [TCMDC-140507],58.71%
16,Cc1cc(OCCCN2CCC(NS(=O)(=O)c3cccc(Br)c3)C2)c2ccccc2n1 (stereo not drawn) [TCMDC-136283],-24.53%
17,O=C(Nc1cccc(-c2nn3ccccc3c2-c2ccnc(Nc3cccc(C(F)(F)F)c3)n2)c1)c1c(F)cccc1F [TCMDC-135527],-78.64%
18,N#Cc1ccc(NC(=NC2CCCc3ccccc32)Nc2ccc(-c3ccccc3)cc2)c(O)c1 (stereo not drawn) [TCMDC-140207],-97.78%
19,Nc1ncnc2cc(-c3cccc(NC(=O)Nc4ccccc4)c3)sc12 [TCMDC-135255],-37.99%
20,CC(C)[C@H](NC(=O)c1c(CN2CCC(N3CCCCC3)CC2)c(-c2ccccc2)nc2cc(O)ccc12)c1ccccc1 [TCMDC-140676],20.63%
21,COCc1nc(-c2ccccc2)nc(N2CCN(C(=O)NC(C)C)CC2)c1Cc1ccccc1F [TCMDC-124782],9.126%
22,CCCC(C(CC1CCC(C)CC1)C(=O)NC(CCCNc1ncccn1)C(=O)Nc1nccs1)N(O)C=O (stereo not drawn) [TCMDC-138160],11.06%

row,Structure (SMILES),% Inhibition
1,COCCNCc1ccc(-c2ccccc2CNC2CCN(Cc3ccccc3)CC2)cc1 [TCMDC-140471],43.38%
2,Cn1c(NC(=O)c2ccc(CNC(=O)c3ccc(O)c(-c4ccc(Cl)c(Cl)c4)c3)cc2)nc2ccccc21 [TCMDC-140881],-6.168%
3,Cc1ccc(NC(=O)c2ccc(N3CCN(c4ccncc4)CC3)cn2)cc1F [TCMDC-135156],103.4%
4,Cc1cccc2[nH]c(-c3cccc(-c4ccc(NC(=O)c5cnccc5C(F)(F)F)cc4)c3)nc12 [TCMDC-137119],66.25%
5,O=C(CCc1ccco1)NC1CCN(CC2(c3ccc(Cl)cc3)CCC2)CC1 [TCMDC-124834],42.25%
6,O=[N+]([O-])c1cccc(-c2nc3cc(C4=NC5CCCCC5N4)ccc3[nH]2)c1 (stereo not drawn) [TCMDC-137221],5.96%
7,Cc1ccc(NC(=O)N2CCCN(CCCCCNC(=O)/C=C/c3ccc(Cl)c(Cl)c3)CC2)cc1C [TCMDC-135747],-47.01%
8,CCc1cn2c3c(cc(C(=O)N[C@@H](Cc4ccccc4)[C@H](O)CNC4CC4)cc13)N(CC)S(=O)(=O)CC2 [TCMDC-135553],73.35%
9,Cc1ccc(CNC(=O)c2cc3c(=O)n4ccccc4nc3n(CCCN3CCOCC3)c2=N)cc1 [TCMDC-125409],26.53%
10,COc1ccc(-c2cccc(NC(=O)c3ccc(C#N)cc3)c2)cc1CN1CCN(C)CC1 [TCMDC-132612],-15.47%
11,CC(=O)Nc1nc(C(=O)Nc2ccc(-c3cccc(-c4nc5ccc(F)cc5[nH]4)c3)cc2)cs1 [TCMDC-137122],-21.41%
12,OC(c1n[nH]c(=S)n1-c1ccccc1)C(O)c1n[nH]c(=S)n1-c1ccccc1 (stereo not drawn) [TCMDC-125763],1.463%
13,CCCCN(CCCC)CCNC(=O)c1cccc(NC(=O)N2CCc3cc(SC)c(C(F)(F)F)cc32)c1 [TCMDC-139012],-13.47%
14,CC(C)CCNC(=O)c1cnc2c(O)cccc2c1Nc1cccc(NC(=O)c2ccc(F)cc2)c1.O=C(O)C(F)(F)F [TCMDC-139606],111.5%
15,CN1CCN(Cc2nc(-c3ccc4c(Nc5ccc(Oc6ccccc6)cc5)ccnc4c3)cs2)CC1 [TCMDC-138409],54.56%
16,CCCCCN1CCC(NC(=O)c2ccc(C(=O)Nc3ccc(C(C)C)cc3)cc2)C1 (stereo not drawn) [TCMDC-136744],-20.17%
17,CCCC/C=C(\Cl)c1ccc(O)c2c1C[C@H]1C[C@H]3[C@H](N(C)C)C(=O)C(C(N)=O)=C(O)[C@@]3(O)C(=O)C1=C2O [TCMDC-138656],85.94%
18,O=C(N[C@H]1CCN(CCc2ccc(O[C@H]3CCNC3)c(Br)c2)C1)c1ccc(Cl)c(Cl)c1 [TCMDC-141069],53.75%
19,C[C@@H](CC1CCCCC1)OC(=O)N(C)[C@H]1CCN(C#N)C1 [TCMDC-138501],35.73%
20,CC(C)(CNC(=O)C1CCN(CCOCc2ccccc2)CC1)c1nc(-c2ccc(Cl)c(O)c2)c(-c2ccncc2)[nH]1 [TCMDC-141122],-51.1%
21,CC(=O)c1ccc(N2CCN(C(=O)Nc3ccc(Cl)cc3)CC2)cc1 [TCMDC-125821],-3.219%
22,O=C(c1cc(-c2ccccc2)n[nH]1)N1CCN(S(=O)(=O)c2ccc(Cl)s2)CC1 [TCMDC-124697],44.38%
